Measurements taken from PubChem BioAssay AID372 (MTDP, 2006).
In all, about 100,000 compounds went through this assay and about 770 (0.77%) were called active. The list comes from a sample in which actives are over-represented; it also holds similar structures and randomly drawn compounds. Values without a mark were called inactive. Cut-off read from the data, not from the text of the source: active = inhibition above about 50%; inactive = the rest.

Target: Gag-Pol polyprotein (Human immunodeficiency virus type 1 group M subtype B (isolate HXB2)) (UniProt P04585)
Assay: RNase H inhibition, HIV 1 Gag Pol polyprotein, FRET biochemical assay, screening (AID 372)
Details: HIV-1 RT RNase H, FRET RNA/DNA substrate fluorescence; at 10 µM; stronger effect = higher value

Compound | inhibition
COc1ccc(/C=C(\C#N)c2nc(-c3ccc(OC)c(OC)c3)cs2)cc1O | 25%
CC(=O)C1=C(O)C(=O)N(c2ccc(Br)cn2)C1c1ccc([N+](=O)[O-])cc1 (configuration not stated) | 0%
COc1cccc(OCCCN2CCCC2)c1 | 13%
COc1ccc2oc(=O)c(C(=O)Nc3cccc([N+](=O)[O-])c3)cc2c1 | 55% (active)
COc1ccc(OS(=O)(=O)c2cc(Cl)c(Cl)cc2Cl)cc1 | 31%
Cc1cc(/C=C2/SC(=S)NC2=O)c(C)n1-c1ccc(Cl)c(Cl)c1 | 53% (active)
Cc1ccccc1N=C(NOCc1ccc(Cl)cc1Cl)c1nonc1N | 13%
COc1ccc2oc(=O)c(-c3csc(/N=C/c4ccccc4O)n3)cc2c1 | 67% (active)
O=C1/C(=C\c2ccc(O)c(O)c2)SC(=S)N1c1ccc(F)cc1 | 74% (active)
Cc1c(NC(=O)c2cc(Cl)ccc2Cl)cccc1-c1nc2ccccc2s1 | 9%
COc1ccc(OCC(=O)Nc2ccc3oc(-c4ccncc4)nc3c2)cc1 | 14%
CCOc1ccc(C(=O)NC(=S)Nc2ccc([N+](=O)[O-])cc2OC)cc1Cl | 50% (active)
Cc1ccc(NS(=O)(=O)c2cc(Cl)ccc2Cl)c(Br)c1 | 51% (active)
Cc1ccc(S(=O)(=O)Oc2ccc(/C=C3\SC(=S)NC3=O)cc2)cc1 | 29%
Cc1ccc(OCCOc2ccc(Br)cc2/C=C2\SC(=S)NC2=O)c(C)c1 | 46%
Cc1ccc(C(=O)Nc2ccc3oc(-c4ccccc4Cl)nc3c2)cc1[N+](=O)[O-] | 55% (active)
Cc1nnc(SCc2ccc(F)cc2)s1 | 0%
O=C(c1c(Cl)cccc1Cl)N1CCN(c2ccc(F)cc2)CC1 | 54% (active)
CCOC(=O)C1=C(C)N=c2s/c(=C\c3ccc(-c4ccc(Cl)cc4)o3)c(=O)n2C1c1ccc(SC)cc1 (configuration not stated) | 0%
O=C(Nc1nc2ccccc2n1Cc1ccc(Cl)cc1)c1ccc(Cl)cc1 | 11%
Cc1ccc([N+](=O)[O-])cc1-c1ccc(/C=C(\C#N)c2nc3ccccc3[nH]2)o1 | 58% (active)

Compound | inhibition
O=S(=O)(Oc1ccccc1/C=N/NC(=S)Nc1ccccc1)c1ccccc1 | 52% (active)
Nc1c(S(=O)(=O)O)cc(S(=O)(=O)O)c2cccc(O)c12 | 23%
Cc1ccc(N2C(=O)/C(=C/c3ccco3)C(=O)NC2=S)cc1 | 9%
Cc1cc2nc3s/c(=C/c4ccc(F)cc4)c(=O)n3c2cc1C | 1%
CC(C)(C)c1nnc(-c2cccc([N+](=O)[O-])c2)o1 | 8%
CN(c1ccc(C(=O)Nc2ccccc2F)cc1)S(=O)(=O)c1ccccc1 | 9%
O=C(Nc1ccc2oc(-c3cccc(Cl)c3)nc2c1)c1ccc2c(c1)OCCO2 | 37%
COC(=O)CSc1nc(N)c(C#N)c(-c2ccc(O)cc2)c1C#N | 2%
Cc1ccc([N+](=O)[O-])cc1NC(=O)C1CC1 | 0%
CCOc1ccc(N(CC(=O)NCCSCc2ccc(Cl)cc2)S(C)(=O)=O)cc1 | 22%
O=c1c2c3c(sc2ncn1/N=C/c1ccc(Br)o1)CCCC3 | 25%
CC1=NN(c2ccc(S(N)(=O)=O)cc2)C(=O)/C1=C\c1ccc(-c2cc([N+](=O)[O-])ccc2C)o1 | 42%
Cc1cc([N+](=O)[O-])ccc1NC(=O)c1c(C)c(C)c(C)c(C)c1C | 10%
COC(=O)C1CN(S(=O)(=O)c2ccccc2)CCN1S(=O)(=O)c1ccccc1 (configuration not stated) | 2%
COc1ccc(/C=N/Nc2nc(Nc3ccc(F)cc3)nc(N3CCCCC3)n2)cc1 | 6%
COc1cc(C(=S)N2CCOCC2)cc(I)c1O | 45%
CC(C)OC(=O)c1ccc(NC(=O)c2ccc(Br)cc2)cc1 | 11%
COc1cc([N+](=O)[O-])ccc1NC(=O)c1ccc(-c2cc(Cl)ccc2Cl)o1 | 60% (active)
COc1ccc(N2C(=O)/C(=C/c3ccc(-c4ccccc4[N+](=O)[O-])o3)SC2=S)cc1 | 26%
Cc1ccc(N[C@H]2OC[C@H](O)[C@H](O)[C@H]2O)cc1[N+](=O)[O-] | 6%
CCOc1cc(/C=C2\SC(=S)NC2=O)ccc1OCCOc1ccccc1Cl | 43%

Compound | inhibition
CC1=CC(C)(C)N(C(=O)c2ccccc2)c2ccccc21 | 10%
CC(NC(=O)CSc1ncc(-c2ccccc2)[nH]1)c1ccccc1 (configuration not stated) | 12%
COc1cccc(/C=N/N2CCN(Cc3cccc4ccccc34)CC2)c1O | 8%
COc1ccc(-c2csc(/C(C#N)=C/c3ccc(O)cc3)n2)cc1OC | 24%
Cc1cccc(CSCc2nnc(NC(=O)Nc3ccc(Cl)cc3Cl)s2)c1 | 53% (active)
O=C(N/N=C/c1ccncc1)c1cccc(I)c1 | 0%
NNC(=O)c1cc(C(=O)O)nc2ccc(Br)cc12 | 6%
COc1ccc(NC(=O)c2nn3c(C(F)(F)F)cc(-c4ccco4)nc3c2Cl)c(OC)c1 | 13%
Cc1ccc(/C=C2\C(=O)NC(=S)N(c3ccc(Br)cc3)C2=O)o1 | 32%
CCOc1ccc(C(=O)Nc2cc(Cl)cc(Cl)c2)cc1Br | 1%
O=S(NC1CCCCC1)C12CC3CC(CC(C3)C1)C2 (configuration not stated) | 2%
COc1ccc(C(=O)NC(=S)Nc2ccc3nn(-c4ccc(F)cc4)nc3c2)cc1[N+](=O)[O-] | 38%
COc1ccc(Cl)cc1C(=O)Nc1cccc(C)n1 | 0%
Cc1cccc(-n2c(CCN3C(=O)c4ccccc4C3=O)nc3ccccc3c2=O)n1 | 14%
CC(=O)C(=Nc1ccc(C)cc1C)NNc1cc(C(N)=O)c(Cl)cc1Cl | 70% (active)
CCOC(=O)c1c(C)oc2ccc(NS(=O)(=O)c3cc(C)ccc3C)cc12 | 22%
O=C(O/N=C(/c1ccccc1)c1ccncc1)c1ccc(Cl)cc1Cl | 18%
CCOc1cc(C=O)cc(Br)c1OCc1ccc([N+](=O)[O-])cc1 | 28%
CCCCC(O)(CCCC)c1ccccc1O | 3%
O=c1[nH]c(=O)n(Cc2ccccc2)c(O)c1C=Nc1ccc(F)cc1 | 22%
Cc1cc(OC(=O)C2CC2)c2c(C)c(Cc3ccccc3)c(=O)oc2c1 | 55% (active)

Compound | inhibition
CC(C)COc1ccc(/C=C2\SC(=S)NC2=O)cc1 | 22%
O=C(O)C1CN(S(=O)(=O)c2ccccc2)CCN1S(=O)(=O)c1ccccc1 (configuration not stated) | 8%
Cc1ccc2cccc(OS(=O)(=O)c3ccc(Cl)cc3C)c2n1 | 43%
Oc1ccc(Br)cc1-c1nc(-c2ccccc2)c(-c2cccs2)[nH]1 | 9%
O=C1NC(=O)N(Cc2ccco2)C(=O)/C1=C/c1ccc(OCCOc2ccccc2)cc1 | 13%
CCOc1ccc(/C=N/NC(=O)c2cc(-c3ccc4ccccc4c3)n[nH]2)cc1 | 14%
Cc1cc([N+](=O)[O-])ccc1-n1c(C)cc(/C=C2/C(=O)NC(=O)N(Cc3ccco3)C2=O)c1C | 50% (active)
NC(=O)C1CCN(C2CC(=O)N(c3ccc(Cl)cc3)C2=O)CC1 (configuration not stated) | 12%
CC1=C(C(=O)OC2CCCCC2)C(c2ccccc2[N+](=O)[O-])C2=C(CCCC2=O)N1 (configuration not stated) | 10%
CC12c3ccccc3C(C)(c3ccccc31)C1C(=O)NC(=O)C12 (configuration not stated) | 3%
Brc1ccc(-c2nc(-c3ccccc3)c(-c3ccc(Br)cc3)[nH]2)cc1 | 17%
CCCCn1c(/N=C/c2nc3ccccc3n2C)nc2ccccc21 | 5%
CCOC(=O)c1ccc(NC(=O)Cc2ccccc2OC)cc1 | 8%
COc1ccccc1NC(=O)CCN1C(=O)/C(=C/c2ccc(C)cc2)SC1=S | 11%
Cc1ccc(N(CC(=O)O)S(C)(=O)=O)cc1C | 0%
CCN1C(=O)/C(=C\c2cc(OC)ccc2O)SC1=S | 24%
Cc1ccc(C(=O)c2cccc(C(=O)c3ccc(C)c(C)c3)c2)cc1C | 8%
CCOC(=O)C(CC)P(=O)(c1ccccc1)c1ccccc1 (configuration not stated) | 0%
CCN(CC)S(=O)(=O)c1cc(-c2nnc(-c3ccc(C)cc3)o2)ccc1C | 3%
